The target in test [1] is T1, Aspartate--tRNA(Asp/Asn) ligase (Mycobacterium tuberculosis (strain ATCC 25618 / H37Rv)) (UniProt P9WFW3). Note: in the data most compounds retested in dose-response had high values.
T1 sequence (whole entry): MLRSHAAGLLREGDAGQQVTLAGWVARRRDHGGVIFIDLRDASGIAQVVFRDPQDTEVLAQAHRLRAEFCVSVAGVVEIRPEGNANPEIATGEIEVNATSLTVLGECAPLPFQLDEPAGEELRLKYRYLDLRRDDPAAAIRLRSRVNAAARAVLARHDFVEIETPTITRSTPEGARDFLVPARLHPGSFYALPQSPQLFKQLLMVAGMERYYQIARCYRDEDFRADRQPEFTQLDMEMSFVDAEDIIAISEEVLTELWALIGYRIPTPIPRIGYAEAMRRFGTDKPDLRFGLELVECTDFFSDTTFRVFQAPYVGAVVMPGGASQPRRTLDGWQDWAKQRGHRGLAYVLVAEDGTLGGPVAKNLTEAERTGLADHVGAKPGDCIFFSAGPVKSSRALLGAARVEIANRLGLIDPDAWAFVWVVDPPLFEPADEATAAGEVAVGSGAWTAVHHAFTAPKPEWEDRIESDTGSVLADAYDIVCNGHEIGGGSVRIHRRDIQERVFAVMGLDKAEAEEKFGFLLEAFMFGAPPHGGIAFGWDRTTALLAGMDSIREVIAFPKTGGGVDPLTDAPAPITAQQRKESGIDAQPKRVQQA
The test is described as follows: Assay for Asp RNA synthetase-1 from Mycobacterium tuberculosis. In kind it is functional. Conditions: 30 µM. Further details: scale not given: direction of the effect not stated beside the values.

Test [2] has as its target Shiga toxin 2 (Escherichia coli O157:H7) (UniProt P09385+P09386). Kind of test: E. coli 0.157:H7 Shiga Toxin SOP - stx2 screening assay. In kind it is functional. Details: scale not given: direction of the effect not stated beside the values. The following applies: 30 µM.

With `CC(=O)N1CCCC1c1cccc(Cc2ccccc2F)n1` (centres undefined), the Percent Effect in test [1] was -0.134%; in test [2] it was 4.04%.

Take `Cc1ccsc1C(=O)NCCCn1nc2ccccn2c1=O`: the Percent Effect in test [1] amounted to 1.69%; in test [2], 16.8%.

As to `Cn1cnnc1C1CCCN(C(=O)NCCNc2ccccn2)C1` (centres undefined), the Percent Effect in test [1] is -6.46%; in test [2], 19%.

As for `CCc1nccn1C1CCCN(C(=O)c2ccc3c(c2)OCO3)C1` (centres undefined), the Percent Effect in test [1] was -0.182%; in test [2], 11.8%.

Regarding `O=C(NCCc1ccsc1)Nc1cccnc1N1CCCC1`, the Percent Effect in test [1] was 1.77%; in test [2], -4.75%.

On to `Cc1cccc(CN(C)Cc2nc3c(cnn3C)c(=O)[nH]2)c1`, for which the figures for the Percent Effect in test [1] and in test [2] were 3.62% and 35.9%, respectively.

Turning to `COc1ccnc(N2CCN(C(=O)Cc3ccc(C)s3)CC2)n1`, the Percent Effect is 2.36% in test [1] and 5.8% in test [2].

Regarding `O=C(c1cccnc1N1CCOCC1)N1CCCC(n2ccnc2)C1` (centres undefined), the results for the Percent Effect in test [1] and in test [2] were -4.5% and 31.6%, respectively.

As to `CCN(c1ccc(C(=O)NCCCN2CCCC2)cc1)S(=O)(=O)CC`, the Percent Effect in test [1] was 2.52%; in test [2], -46.4%.

As for `COC(=O)N1CCCN(C(=O)NCc2ccc(Cl)s2)CC1`, the results for the Percent Effect in test [1] and in test [2] were 5.28% and -16.1%, respectively.

Turning to `CC(C)CN1CCC2(CCN(C(=O)c3ccc(F)cc3)CC2)C1=O`, the Percent Effect in test [1] is -3.41%; in test [2] it was -8.12%.

`Cc1ccc(CN(C)CC(=O)NC2(C)CCS(=O)(=O)C2)cc1` (centres undefined): the figures for the Percent Effect in test [1] and in test [2] were 1.84% and -25.3%, respectively.

Take `O=c1[nH]c2c(c(=O)n1C1CCCCC1)CCC2Nc1ccccc1` (centres undefined): the Percent Effect came to 3.05% in test [1] and 1.28% in test [2].

Regarding `Cc1csc(CNC(=O)NCCc2ccc3c(c2)OCCO3)n1`, the figures for the Percent Effect in test [1] and in test [2] were -5.39% and -15.4%, respectively.

`CCC(=O)NC1CCN(c2cccc(CC)c2)CC1`: the Percent Effect was 1.79% in test [1] and 5.5% in test [2].

For the compound `O=C(NS(=O)(=O)c1ccc2c(c1)OCCO2)c1ccc(Br)cc1F`, the Percent Effect came to 1.56% in test [1] and 8.44% in test [2].

On to `Cc1cnn(CC2CCCN2CC(=O)N(C)CCC#N)c1` (centres undefined), for which the Percent Effect was -0.546% in test [1] and -11.9% in test [2].

Take `CC(=O)Nc1nc(C(=O)NC(C)c2ccc3c(c2)OCCO3)cs1` (centres undefined): the values for the Percent Effect in test [1] and in test [2] were -1.73% and 7.36%, respectively.

Turning to `Clc1snnc1CN1CCOC(CNc2cccnn2)C1` (centres undefined), the Percent Effect in test [1] is -1.85%; in test [2], -5.91%.

Consider `NC(=O)c1cc(C2CCCN(CCc3ccccn3)C2)n[nH]1` (centres undefined), for which the figures for the Percent Effect in test [1] and in test [2] were -0.833% and -5.89%, respectively.

`CN1N=C(C(=O)Nc2cc(F)ccc2OCC2CCCO2)CCC1=O` (centres undefined): the values for the Percent Effect in test [1] and in test [2] were -1.12% and 5.1%, respectively.

In the case of `CC(C)c1nnc2n1CC(CNCc1ccncc1)CC2` (centres undefined), the Percent Effect is -2.34% in test [1] and -14.7% in test [2].

Turning to `CC(C)CC1SCC(=O)Nc2c1cnn2C(C)C` (centres undefined), the Percent Effect in test [1] was 3.17%; in test [2] it was -18.7%.

Turning to `Cc1cccc(CCC(=O)N2CCOCC2c2c(C)n[nH]c2C)c1` (centres undefined), the Percent Effect in test [1] is 3.91%; in test [2], -16.7%.

For `COCC(C)(O)CNC(=O)COc1ccccc1OC` (centres undefined), the Percent Effect in test [1] was -4.69%; in test [2], -2.25%.

As for `CCCNC(=O)N1CCC(Oc2cc(C)ccc2F)(C(=O)O)CC1`, the Percent Effect in test [1] was -3.4%; in test [2] it was 8.44%.

Consider `Cc1nc(C2CCCN2CC(=O)N2CCCc3ccccc32)no1` (centres undefined), for which the Percent Effect is 2.35% in test [1] and -12.2% in test [2].

As to `Cc1cc2c(cc1C(=O)N1CC[C@H](CO)[C@@H](O)C1)OCCO2`, the figures for the Percent Effect in test [1] and in test [2] were -0.915% and 8.21%, respectively.

Turning to `COc1ccc(-c2nnc(SC(C)C(=O)NC3CC3)[nH]2)c(OC)c1` (centres undefined), the values for the Percent Effect in test [1] and in test [2] were 2.19% and 7.63%, respectively.

For `CN1CCN(C2CCN(CC(=O)NCC(F)(F)F)CC2)C1=O`, the values for the Percent Effect in test [1] and in test [2] were -5.68% and -21%, respectively.

Take `CN(Cc1ccco1)[C@@H]1CN(Cc2ccc(F)cc2)C[C@@H]2CCCO[C@@H]21`: the values for the Percent Effect in test [1] and in test [2] were 6.12% and 7.23%, respectively.

In the case of `CC(C)c1nc(C2CCCN2CCc2ccncc2)no1` (centres undefined), the Percent Effect in test [1] was 1.61%; in test [2], -7.28%.

For the compound `COCCN1CCC(N(Cc2noc(C3CC3)n2)C(C)=O)C1` (centres undefined), the Percent Effect is -1.46% in test [1] and 29.5% in test [2].

For `Cc1cc(N2CCC3(CCC(=O)N(CC4CC4)C3)CC2)nc(N)n1`, the Percent Effect in test [1] was -0.719%; in test [2], 0.426%.

As to `O=C(CCCOc1ccc(F)cc1)N1CCCC(n2cccn2)C1` (centres undefined), the Percent Effect in test [1] was -0.115%; in test [2] it was 7.54%.

For the compound `Cn1cccc1C(=O)N1CCCC2(CCN(CCN3CCCC3)C2=O)C1` (centres undefined), the values for the Percent Effect in test [1] and in test [2] were -3.77% and -30.4%, respectively.

On to `CCn1cc(N)c(C(=O)NCc2cnn(C)c2)n1`, for which the values for the Percent Effect in test [1] and in test [2] were -1.99% and -25.8%, respectively.

Source of the values: ChEMBL document CHEMBL3988442, “University of Dundee, Small-Polar-MMV Screening Library” (2021).
